The campaign covered roughly 310,000 compounds. About 2,200 (0.71%) showed an effect of 50% or more. The effect is printed as a negative number. What follows is part of a selection rich in strong results, with near analogues and random picks from the rest.
Target: human ether-à-go-go-related gene (hERG) potassium channel (human, UniProt Q12809)
Assay: primary screen, population patch clamp on CHO cells stably expressing hERG; higher = less effect of the substance

human ether-à-go-go-related gene (hERG) potassium channel, sequence (Q12809 whole entry, looked up): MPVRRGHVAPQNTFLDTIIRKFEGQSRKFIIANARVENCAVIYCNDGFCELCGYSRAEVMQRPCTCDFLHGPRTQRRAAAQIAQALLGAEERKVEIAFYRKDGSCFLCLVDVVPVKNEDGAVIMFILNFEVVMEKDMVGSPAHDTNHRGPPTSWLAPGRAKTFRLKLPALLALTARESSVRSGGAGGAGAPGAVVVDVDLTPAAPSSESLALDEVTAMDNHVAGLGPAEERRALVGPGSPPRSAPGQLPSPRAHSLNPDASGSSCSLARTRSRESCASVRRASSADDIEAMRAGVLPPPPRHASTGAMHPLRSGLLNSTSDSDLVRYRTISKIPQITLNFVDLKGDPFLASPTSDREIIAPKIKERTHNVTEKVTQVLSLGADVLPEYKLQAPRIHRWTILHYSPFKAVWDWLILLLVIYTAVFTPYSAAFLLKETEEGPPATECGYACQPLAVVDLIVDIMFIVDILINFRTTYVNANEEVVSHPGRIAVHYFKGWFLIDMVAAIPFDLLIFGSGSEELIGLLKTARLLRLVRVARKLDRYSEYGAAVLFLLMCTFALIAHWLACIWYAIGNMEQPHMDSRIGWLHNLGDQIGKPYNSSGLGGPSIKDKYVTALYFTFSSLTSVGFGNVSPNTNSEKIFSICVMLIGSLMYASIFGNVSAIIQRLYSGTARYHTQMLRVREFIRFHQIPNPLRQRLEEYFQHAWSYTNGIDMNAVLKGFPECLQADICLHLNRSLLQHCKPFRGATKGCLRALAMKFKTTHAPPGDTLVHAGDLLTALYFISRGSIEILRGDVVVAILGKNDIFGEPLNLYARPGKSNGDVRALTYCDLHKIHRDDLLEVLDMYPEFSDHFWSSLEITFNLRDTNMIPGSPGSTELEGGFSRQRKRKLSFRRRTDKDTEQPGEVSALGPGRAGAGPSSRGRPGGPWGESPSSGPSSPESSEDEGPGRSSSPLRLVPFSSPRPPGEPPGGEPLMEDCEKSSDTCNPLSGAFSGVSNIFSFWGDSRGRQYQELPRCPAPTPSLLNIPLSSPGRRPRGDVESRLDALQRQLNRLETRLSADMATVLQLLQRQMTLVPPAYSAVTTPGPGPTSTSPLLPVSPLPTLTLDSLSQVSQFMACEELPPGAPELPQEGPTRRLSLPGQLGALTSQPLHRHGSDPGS

| Structure (SMILES) | hERG current change (%, negative = inhibition) at 1uM [%] |
| --- | --- |
| CC(C)(C)SCCNC(=O)c1ccc(Cl)c([N+](=O)[O-])c1 | 8.24 |
| Cc1cc(F)c(F)c(C(=O)N2CCC(C)CC2)c1Cl | 5.24 |
| Cc1ccc(C(=O)N/C(=C/c2ccc(F)cc2)C(=O)NCc2ccncc2)cc1 | -78.4 |
| CC1(C)Cc2c(cnn2-c2ccc(F)cc2)C(NC(=O)c2cnccn2)C1 (centres unmarked) | -6.77 |
| CC(C)(C)c1ccc(CN2C(=O)c3ccccc3S2(=O)=O)cc1 | 15.7 |
| Cc1ccccc1CCN1CCCC(CN(C)C(=O)C(=O)c2ccco2)C1 (centres unmarked) | -17.7 |
| CCOC(=O)c1c(NC(=O)Nc2ccc(C)cc2)sc2c1CCN(C)C2 | 9.62 |
| Cc1cc(-c2ccco2)n(CC(=O)NCCCc2ccccc2)n1 | 14.3 |
| COc1ccc(C(=O)NCCCSC)cc1OC1CCN(C(C)C)CC1 | 13.4 |
| Cc1ccc2c(c1)c1c3n2CCN=C3CCC1.Cl | -65.6 |
| O=C(c1ccccc1F)N1CCN(c2ccc([N+](=O)[O-])c3ncccc23)CC1 | -38.7 |
| Cn1c(=O)n(C)c2cc(NS(C)(=O)=O)ccc21 | 8.26 |
| [Cl-].c1ccc(C[n+]2cccc3c4ccccc4ccc32)cc1 | -2.14 |
| C/C(=N/NC(=O)c1ccc(O)cc1)c1cccc([N+](=O)[O-])c1 | 9.78 |
| O=C(Nc1ccc(F)cc1)C1CCN(C(=O)c2ccc([N+](=O)[O-])cc2)CC1 | 11.5 |
| O=C(c1cccc(C(F)(F)F)c1)C1CCCN(Cc2cccn2-c2ncccn2)C1 (centres unmarked) | -105 |
| Cc1ccc(C(=O)N/C(=C/c2ccccc2)C(=O)NCc2ccncc2)cc1 | -37.7 |
| Clc1ncc(CSc2ccccc2)s1 | 5.7 |
| O=C(C1CCN(C2CC(=O)N(c3ccc(Cl)cc3)C2=O)CC1)N1CCOCC1 (centres unmarked) | 2.01 |
| Fc1cccc(Cc2noc(CN3CCN(C4CCc5ccccc5C4)CC3)n2)c1 (centres unmarked) | -67.5 |
| CCn1cc(C(=O)NCCCN2CC(C)CC(C)C2)c(=O)c2cc(S(=O)(=O)N(C)C)ccc21 (centres unmarked) | -17.3 |
| C=CCOc1ccccc1CN1CCCCCC1 | 11.6 |

| Structure (SMILES) | hERG current change (%, negative = inhibition) at 1uM [%] |
| --- | --- |
| CN(Cc1ccc(OC(F)F)cc1)C(=O)c1ccc(S(=O)(=O)N(C)c2ccccc2)cc1 | -19.2 |
| Cc1ccc(/C=C2\SC(=S)N(CCCC(=O)Nc3ccccn3)C2=O)cc1 | 3.9 |
| OCC1(Cc2ccccc2)CCN(CCCC2CCCC2)CC1 | -79 |
| CCn1ccnc1CN1CCN(CC=C(C)C)C(CCO)C1 (centres unmarked) | 9.77 |
| CCCN1CCC(=O)N([C@H](CSc2ccccc2)Cc2ccccc2)CC1 | -48.9 |
| CN(Cc1ccccc1)C(=O)CCc1ccccc1 | 13.8 |
| Cc1nnsc1C(=O)Nc1ccc(S(=O)(=O)N2CCCC(C)C2)cc1 (centres unmarked) | 15.2 |
| O=C(CCN1CCN(C/C=C/c2ccccc2)CC1)Nc1ccc(Cl)cc1 | -74.1 |
| COCCCNC(=S)NC1CC2CCCC(C1)N2Cc1cccs1 (centres unmarked) | 1.43 |
| COc1ccc(/C=C(/NC(=O)c2ccc(Br)cc2)C(=O)N2CCOCC2)cc1 | 7.06 |
| CCc1ccccc1N(CC(=O)NC1CCCCC1)C(=O)CCC(=O)Nc1ccccn1 | 12.3 |
| O=C(CSc1nc2c(sc3ccccc32)c(=O)n1Cc1ccco1)NCC1CCCO1 (centres unmarked) | -0.521 |
| CCOC(=O)N1CCC(NC(=O)C2CCCN(Cc3nc(-c4ccc(CC)cc4)oc3C)C2)CC1 (centres unmarked) | -39.3 |
| COc1ccc(C2c3c(oc4ccc(Cl)cc4c3=O)C(=O)N2CCN2CCOCC2)cc1 (centres unmarked) | -24 |
| COc1ccc(CCNCC(O)COc2cccc(Br)c2)cc1OC (centres unmarked) | -39.5 |
| Cn1c(=O)[nH]c(=O)c2c1nc(SCC(N)=O)n2Cc1cccc(Br)c1 | 4.47 |
| CSc1ccccc1OCc1cc(C(=O)NC2CCc3ccccc32)no1 (centres unmarked) | 17.2 |
| COc1ccccc1OCCCC(=O)NC(C)c1ccccc1 (centres unmarked) | 8 |
| Cc1ccc(NC(=O)COc2ccc(S(=O)(=O)N3CCOCC3)cc2)cc1 | 13.6 |
| CN(C)CCN=Cc1c(O)n(Cc2ccccc2)c(=O)c2ccccc12 | -6.8 |
| COc1ccc(/C=N/NC(=O)c2ccc(C)cc2)cc1CN1CCN(c2ccc(F)cc2)CC1 | -27 |
| S=C(Nc1ccccc1)Nc1ccc(Br)cc1 | 14.5 |

| Structure (SMILES) | hERG current change (%, negative = inhibition) at 1uM [%] |
| --- | --- |
| Cc1sc2nc[nH]c(=O)c2c1-c1ccc(F)cc1 | 17.2 |
| O=C1NC(=O)C(CCc2ccncc2)(CCc2ccncc2)C(=O)N1Cc1ccccc1 | -43.4 |
| Cc1c(C)c2cc(Cl)c(O)c(CN(C)C)c2oc1=O | 15.4 |
| O=C(NCc1n[nH]c(=S)n1-c1cccc(Cl)c1)c1cccs1 | 9.04 |
| Clc1ccc2c(NCc3ccco3)ncnc2c1 | -1.55 |
| CN1CCN(C(=O)/C(=C/c2cccs2)NC(=O)c2ccco2)CC1 | -62.1 |
| S=c1[nH]nc(-c2ccc(Cl)cc2)n1-c1ccc2c(c1)OCCO2 | 7.4 |
| COc1cccc(C(c2sc3nc(C)nn3c2O)N2CCN(c3ccccc3F)CC2)c1 (centres unmarked) | 10 |
| CCOc1ccc(C(=O)N2CCN(CCc3ccccc3)CC2)cc1OCC | -77.5 |
| COc1ccc(C(=O)N/N=C/c2ccc(OC)c(COc3ccc(F)cc3)c2)cc1 | 1.17 |
| O=C(O)c1cccc(N/N=C(\N=Nc2ccccc2)c2ccccc2)c1 | 16.7 |
| CC(C)(C)NCc1cc2ccccc2[nH]c1=O | 8.1 |
| CC(C)c1cc(C(=O)N2CCCC(N3CCN(c4ccccc4F)CC3)C2)nc(N)n1 (centres unmarked) | 10.1 |
| O=S(=O)(Nc1ccc(N2CCOCC2)cc1)c1cc(Cl)ccc1Cl | 7.82 |
| Cc1ccc(C(=O)N/C(=C\c2cccs2)C(=O)NCc2ccncc2)cc1 | -38.5 |
| COCCCn1c(=N)c(C(=O)NC2CCCCC2)cc2c(=O)n3ccccc3nc21 | -81.6 |
| CCOC(=O)c1cccc(N2C(=O)C3C(C2=O)C2C=CC3C23CC3)c1 (centres unmarked) | 8.16 |
| C/C(=N\N=C(c1ccccc1)c1ccccc1)c1ccco1 | 5.46 |
| COc1cccc(C(=O)NNS(=O)(=O)c2ccc(C)cc2)c1 | 13 |
| CCOC(=O)C1CCN(Cc2cn[nH]c2-c2ccccc2)CC1.O=C(O)C(=O)O | 14.2 |
| COc1ccc(C(CCNCc2ccc(N(C)C)cc2)c2ccccc2OC)cc1 (centres unmarked) | -18.4 |
| CN1CCN(c2ccc(CNS(=O)(=O)Cc3cccc(C(F)(F)F)c3)cc2)CC1 | 7.74 |

| Structure (SMILES) | hERG current change (%, negative = inhibition) at 1uM [%] |
| --- | --- |
| Cc1ccc(NC(=O)CCN2CCN(C/C=C/c3ccccc3)CC2)cc1C.Cl | -53.2 |
| CC1CC1C(=O)Nc1nc(-c2cccs2)c(-c2cccs2)s1 (centres unmarked) | 7.23 |
| CCCN1CCN(C(=O)c2ccc(-c3ccc([N+](=O)[O-])cc3)o2)CC1 | -70.1 |
| O=C(Nc1ccnn1C1CCN(C2CCC2)CC1)c1ccccc1 | 16.6 |
| CCOC(=O)C1(CCCc2ccccc2)CCN(S(C)(=O)=O)CC1 | 5.98 |
| COc1ccc(-n2c(CNC(=O)COc3ccc(Cl)cc3)n[nH]c2=S)cc1 | 16.9 |
| CCN(CC)C(=O)C1CCN(S(=O)(=O)c2ccc3oc4ccccc4c3c2)CC1 | 16.7 |
| CC1CCN(CCCNC(=O)c2ccc(CSCc3cccc(Cl)c3)o2)CC1 | -62.4 |
| COc1cc(S(=O)(=O)N(Cc2cccnc2)Cc2ccco2)ccc1-n1cnnn1 | -10.7 |
| C#CCNC(=O)C1=C[C@H](c2ccc(Br)cc2)C[C@H](OCCCCO)O1 | 11.3 |
| COc1ccc(N2CCc3c(C)nc4c(OC)cc(OC)cc4c32)c(OC)c1 | -47.6 |
| N#CCCn1cc(C(=O)Nc2ccc(C(=O)O)cc2)c(-c2ccc([N+](=O)[O-])cc2)n1 | 16 |
| CCN1CCCC1CNc1ncnc2c1[nH]c1ccc(Cl)cc12 (centres unmarked) | -85.5 |
| COc1ccc(CN2CCN(Cc3ccc(C)cc3)CC2)c(OC)c1.O=C(O)C(=O)O | -18.9 |
| O=C(Nc1ccnn1C1CCN(CCCc2ccccc2)CC1)c1ccccc1 | -70.9 |
| CCN(C(=O)c1cccs1)c1nc(-c2ccc(OC)cc2)cs1 | 13.4 |
| O=C(NCCc1ccccc1)/C(=C\c1ccc([N+](=O)[O-])cc1)NC(=O)c1ccco1 | -59 |
| COc1ccccc1N1CCN(C(=O)c2cc(=O)c3ccc(C)cc3o2)CC1 | 1.21 |
| CCC(=O)Nc1ccc(Oc2ccc3c(c2)C(=O)N(c2ccc(O)cc2)C3=O)cc1 | 13.7 |
| CC(OC(=O)CCC(=O)c1ccccc1)C(=O)Nc1ccc(F)cc1 (centres unmarked) | -299 |

— publication PMC4336329 (PLoS ONE, 2015)
